This note sets out measurements from PubChem BioAssay (Tox21).

Several values for one entry are separate records, joined by “and”; a condition that tells them apart may be missing. Equal values may be shown once. Records with an inconclusive call do not appear. Activity calls are given as the source filed them. The call rests on the fitted dose curve; in most records, active means well fitted cell-killing curve with a large enough effect in the repeat runs; inconclusive means weak or mixed curves, or effect the other way; inactive means no such curve, though single readings can be large or run the other way.
On the % scale 0 is the no-effect control and ±100 the full control effect; potency means the concentration at half of the fitted maximal effect.

This assay can be described thus: qHTS assay for identifying genotoxic compounds that show differential cytotoxicity against isogenic chicken DT40 cell lines with known DNA damage response pathways - wild type cell line (AID 743012). Further: nearly all actives have a fitted effect of over 60% in size. The following applies: DT40 wild type chicken cells viability, CellTiter-Glo, 40 h; series mostly up to 68.4 µM; activity change, negative = cytotoxicity: at the top concentration. From the text: U.S. Tox21 Program National Center for Advancing Translational Sciences [NCATS] NIH Chemical Genomics Center [NCGC] U.S. Environmental Protection Agency [EPA] National Institutes of Environmental Health Sciences [NIEHS] National Toxicology Program [NTP] U.S. Food and Drug Administration [FDA] Tox21 Assay Overview: DNA repair pathways play a critical role in cellular homeostasis by repairing DNA damage induced by endogenous processes and xenobiotics. Isogenic chicken DT40 cell lines deficient in different DNA repair pathways can be used to identify genotoxic compounds and aid in characterizing the nature of the DNA damage induced. Two DNA repair-deficient cell lines with disrupted genes, Rad54/Ku70 or Rev3, were used to screen the Tox21 10K compound library. Possible genotoxicity was based on the presence of a significant increase in cytotoxicity in one or more of the DNA repair-deficient cell lines compared to that observed in the parental DNA repair-proficient cell line. CellTiter Glo viability assay (Promega, Madison, WI) was used to measure cell viability in these cells after compound treatment. This assay includes the data from the wild type cell line.
Tox21 Assay Protocol Summary: 300 DT40 wild type cells in 5 uL/well were dispensed into white, solid-bottom 1536-well plates using a Multidrop Combi (ThermoFisher Scientific, Waltham, MA) dispenser. After the assay plates were incubated at 37 C/5% CO2 for approximately 0.5 hour, 23 nL of compounds dissolved in DMSO, positive controls or DMSO only was transferred into the assay plate by a pintool work station (Kalypsys, San Diego, CA). The assay plates were incubated at 37 C/5% CO2 for 40 hours. After 5 uL per well of CellTiter-Glo reagent was added into each well of the assay plates, the plates were incubated for 30 min at room temperature and the luminescence intensity of the plates was measured using a ViewLux (PerkinElmer, Shelton, CT) plate reader.
As for `C[C@@H](c1ncncc1F)C(O)(Cn1cncn1)c1ccc(F)cc1F` (stereo not given in full), the “activity change, negative = cytotoxicity” value is -9.3% (inactive).

With `O=C1OC(=O)C2C3C=CC(C3)C12` (stereo not given), the “activity change, negative = cytotoxicity” value was 14.5% (inactive).

Turning to `C=CC(=O)OCCOCCOCCOCCOC(=O)C=C`, the Potency was 13.8 µM (active) and 12.1 µM (active).

As for `O=P(O)(OCc1ccccc1)OCc1ccccc1`, the “activity change, negative = cytotoxicity” value was 2.2% (inactive).

For `CC/C=C\CCOC(=O)CC`, the “activity change, negative = cytotoxicity” value is 0.976% (inactive).

In the case of `NCC(=O)CCC(=O)O`, the “activity change, negative = cytotoxicity” value is 4.68% (inactive).

With `O=C1[C@H]2CCCC[C@H]2C(=O)N1CCCCN1CCN(c2nsc3ccccc23)CC1`, the Potency is 6.68 µM (active).

For `CCN(CC)c1ccc2c(-c3ccccc3C(=O)O)c3ccc(=[N+](CC)CC)cc-3oc2c1`, the Potency is 12.2 µM (active).

On to `CCCCC1=NC2(CCCC2)C(=O)N1Cc1ccc(-c2ccccc2-c2nn[nH]n2)cc1`, for which the “activity change, negative = cytotoxicity” value was 16.1% (inactive).

For the compound `C[C@@H]1C[C@H]2O[C@@]3(O[C@@H]2C(C)(C)O)[C@H](O)[C@@]2(C)[C@@H]4CC[C@H]5C(C)(C)[C@@H](O[C@@H]6OC[C@@H](O)[C@H](O)[C@H]6O)CC[C@@]56C[C@@]46CC[C@]2(C)[C@@H]13`, the “activity change, negative = cytotoxicity” value is -8.97% (inactive).

For the compound `Brc1c2ccccc2cc2ccccc12`, the “activity change, negative = cytotoxicity” value is 15.3% [at 95 µM] (inactive).

As for `C=CCOC(=O)CCC1CCCCC1`, the “activity change, negative = cytotoxicity” value is 2.04% (inactive).

Turning to `C=CC(=O)OCCOc1ccccc1`, the Potency was 54.4 µM (active).

In the case of `OC[C@H]1O[C@@H](OCCc2ccc(O)cc2)[C@H](O)[C@@H](O)[C@@H]1O`, the “activity change, negative = cytotoxicity” value was -4.08% (inactive).

In the case of `NCCCN1CCOCC1`, the “activity change, negative = cytotoxicity” value was -15.5% (inactive).

As for `C[C@H](CCC(=O)O)[C@H]1CC[C@H]2[C@@H]3CC[C@@H]4C[C@H](O)CC[C@]4(C)[C@H]3C[C@H](O)[C@]12C`, the Potency entry was “inactive”.

Take `CC(C)(C)Cl`: the “activity change, negative = cytotoxicity” value was 1.1% [at 95 µM] (inactive).

For `CC(=O)[O][Al][O]C(C)=O`, the Potency entry is “inactive”.

As for `CN(C)c1ccc(CCO)cc1`, the “activity change, negative = cytotoxicity” value was 17.9% (inactive).

With `CCCCCCCCCCCc1ccccc1`, the “activity change, negative = cytotoxicity” value was -0.96% (inactive).

In the case of `CCCCC(CC)COC(=O)COc1ccc(Cl)cc1Cl` (stereo not given), the “activity change, negative = cytotoxicity” value is 2.4% [at 95 µM] (inactive).

On to `CC(C)CC(=O)C1C(=O)c2ccccc2C1=O`, for which the “activity change, negative = cytotoxicity” value was -1.26% (inactive).

For the compound `c1ccc(CNCCNCc2ccccc2)cc1`, the “activity change, negative = cytotoxicity” value is -19.7% (inactive).

With `O=S(=O)(Oc1ccc(Cl)cc1)c1ccccc1`, the “activity change, negative = cytotoxicity” value was -25.1% (inactive).

Consider `CCN(CC)CCOC(=O)C(c1ccccc1)C1CCCCC1` (stereo not given), for which the Potency was 21.1 µM (active).

Consider `O=C(c1ccc(F)cc1)C1CCN(CCn2c(=S)[nH]c3ccccc3c2=O)CC1`, for which the Potency was 18.8 µM (active).

For `CC1CCC(=O)C1=O` (stereo not given), the “activity change, negative = cytotoxicity” value is 2.69% [at 95 µM] (inactive).

For `CN1CCN(C(c2ccccc2)c2ccccc2)CC1`, the “activity change, negative = cytotoxicity” value is 0.356% [at 31.4 µM] (inactive).

On to `CCCCCCCN`, for which the “activity change, negative = cytotoxicity” value was 1.13% [at 95 µM] (inactive).

Turning to `Nc1ccc(S(=O)(=O)Nc2ccccc2)cc1`, the “activity change, negative = cytotoxicity” value is -1.86% (inactive).

`CN(C)C(=O)NC1(c2ccccc2)CCN(CC[C@@]2(c3ccc(F)c(F)c3)CN(C(=O)c3ccccc3)CCO2)CC1`: the Potency was 40.2 µM (active).

`Nc1ncn([C@H]2C[C@H](O)[C@@H](CO)O2)c(=O)n1`: the Potency was 0.106 µM (active).

On to `COc1cc(C(=O)OCCCN2CCCN(CCCOC(=O)c3cc(OC)c(OC)c(OC)c3)CC2)cc(OC)c1OC`, for which the Potency was 8.41 µM (active).

Regarding `NCc1ccccc1Sc1ccccc1CO`, the Potency is 21.1 µM (active).

For the compound `CCCCc1ncc(/C=C(\Cc2cccs2)C(=O)O)n1Cc1ccc(C(=O)O)cc1`, the “activity change, negative = cytotoxicity” value is 3.38% (inactive).

Take `CO[C@@H]1[C@H](OC(=O)/C=C/C=C/C=C/C=C/C(=O)O)CC[C@]2(CO2)[C@H]1[C@@]1(C)O[C@@H]1CC=C(C)C`: the Potency is 1.9 nM (active) and 12.2 nM (active).

With `CCOC(=O)C(F)(F)F`, the “activity change, negative = cytotoxicity” value is -27.6% (inactive).

Turning to `O=C(CS)Nc1ccccc1`, the Potency was 11.9 µM (active).

On to `COc1ccc(C(=O)N2CCN(CC(=O)N3CCOCC3)CC2)cc1`, for which the “activity change, negative = cytotoxicity” value was 18.6% (inactive).

In the case of `Cn1c(=O)cc(Oc2ccc(F)cc2F)c2cnc(NCC(C)(C)O)nc21`, the “activity change, negative = cytotoxicity” value is -25.8% (inactive).
